Reference: publication PMC12136788
Numbering of substitutions follows the chain as printed. Over roughly 24,000 sequences, “enrichment r” has its median near 0.99; the highest 2% begin near 3.7. What follows is part of a selection rich in the highest values, with near analogues and random picks from the rest.

B1: chr1:90180492:90180493:+_ENSG00000171488_ENST00000370454|hu_hu|motif|central (ssRNA)
RNA: GGGAGUUCUACAGUCCGACGAUCUUUCAUUUGCUCCCGGACGUCAGAAGGCAGAGUUUCAAACAGAGCAUCUUCGGCAACGGAACCAGCUCGCUUCAGAGCCCGACAGUCACCCAGUUCAGGAGGGAGGAUUUCAAAGUGAUUCAACAGAGGAUUGAGCAUCA
B2: chr1:39494447:39494448:+_ENSG00000168653_ENST00000372967|hu_mus|hu_hu_hu_mus_False|38_58 (ssRNA)
RNA: GGGAGUUCUACAGUCCGACGAUCGCACCGAGCGGCGUUCUUAUAGGGCUGUUCUGCGCUUAGGAACAUAAAGUGCCGAUCUAUGUUGAUGCCCAGCCUUUUCUGGAUGUCAAGGAAAGGCAUGGCUCUGCAGUGCCCUUGUCACAACAGAGGAUUGAGCAUCA
B3: 131003253_131003911_1761_CDS_ENSMUSG00000068267_ENSMUST00000089510|mouse|control|control (ssRNA)
RNA: GGGAGUUCUACAGUCCGACGAUCCAAGGGCCAAAGACUGGGCCAGAGAAAGGGAUCUGGGGAGGUGGAAAGCAGGCAGAGGCAGGCUCGGUUCUUCCUAGUCACGUGGACCAGAUCGUGUUCCAAAUGAAGGAUGUGACUCUGCAACAGAGGAUUGAGCAUCA
B4: chr7:7679991:7679992:-_ENSG00000106399_ENST00000396682|hu_hu|hu_hu_hu_mus_False|48_58 (ssRNA)
RNA: GGGAGUUCUACAGUCCGACGAUCUGGGAUGAAUCUUUUCCAGCUUCCCCACGAAGCACACGGGCCGGUCGAUAUACUGAGCUAGCAUGCCGGCGUUGACGCGCGCUUUGGGGAGCUGCAUUAUGUCCUCCAUGAUUCUGCCGCCAACAGAGGAUUGAGCAUCA
B5: chr7:75932113:75932114:+_ENSG00000106211_ENST00000248553|hu_hu|hu_hu_hu_mus_False|38_78 (ssRNA)
RNA: GGGAGUUCUACAGUCCGACGAUCCUGCGACCACUCAUCGGGCAACCGGGGCACCCCGAAGGCCUGGUCGAAGAGGCGGCUGUGUGCAGGGUACCAGCGGAAGGGGUGUUCCCAGCUCGGGCUCCGCAGCAGCGAGAAGGGCACCAACAGAGGAUUGAGCAUCA
B6: chr12:3264740:3264741:-_ENSMUSG00000020671_ENSMUST00000021001|mus_mus|FALSE|FALSE (ssRNA)
RNA: GGGAGUUCUACAGUCCGACGAUCCCAUAUCUGUAGCUUGAUCUUCUUUCCUUGUAGUUCCACUGUUUUGAUCUUAAAGUCUAUUCCUAUGGUGGAAAUAAAGGUGGUAUUGAAGGCAUCGUCCGAAAAACGAAAAAGGACGCACAACAGAGGAUUGAGCAUCA
B7: chr7:92085846:92085847:+_ENSG00000157259_ENST00000287957|hu_mus|FALSE|FALSE (ssRNA)
RNA: GGGAGUUCUACAGUCCGACGAUCGUUAAAACUGAGGCUUUAUACCUGCGAAGUAAGUAUGUCCCAGGUUUGGUUUUGUAACUACAAGUGGUUGGCAACUGUUUCCUUAAUAGUUAUCGCAGGAGUAGGUCCAACGUGAGUCCACAACAGAGGAUUGAGCAUCA
B8: chr21:34877999:34878000:-_ENSG00000159131_ENST00000381815|hu_hu|motif|central (ssRNA)
RNA: GGGAGUUCUACAGUCCGACGAUCGUCAAUUGCACUGUCAAAUUCUACACGAUUUUUAUACAGUUUAUGAUUAAUUACUCGGGUGGGAAUACCAGCUCUUUCCGCUUUAUCUAACCCAGCUACUGCGGCUUUGUUGGAGAUAACCAACAGAGGAUUGAGCAUCA
B9: chr19:15271055:15271056:-_ENSG00000074181_ENST00000263388|hu_mus|motif|central (ssRNA)
RNA: GGGAGUUCUACAGUCCGACGAUCAUAUAUAUUUUGUAAAAAAUAAUAAUAAUAAUAAGUUUGUUUAAAUGAAUUUGUCUCGGUACAAAAUGUAAAAAAGAAAAAAAUAAUAACUCACUCUUGUCAGAGUGUGAGACAAUGAGACAACAGAGGAUUGAGCAUCA
B10: chr4:109959894:109959895:-_ENSMUSG00000028546_ENSMUST00000106598|mus_mus|motif|central (ssRNA)
RNA: GGGAGUUCUACAGUCCGACGAUCGCUUCGACUCUUCUCUUAAAAUUUGCAAAGGUUUCAGAAUAUACUUAAAAAUGACGGCGGUUGUUUUAUAUAUAUAUAUAUUAAAGAUCCACAGACCACAGUGUGGAUGAUUGUAAAGUACAACAGAGGAUUGAGCAUCA
B11: chr2:23028566:23028567:+_ENSMUSG00000026775_ENSMUST00000028117|mus_mus|FALSE|FALSE (ssRNA)
RNA: GGGAGUUCUACAGUCCGACGAUCGGUCUUCUGUGUAAGAGCUUGAGCUUUGAGAAAACCCUCUGCAAAACCAGUUUUAAAUGCAUCUUGGUGAGCUUCAGGUAUGUUUUUAGUUUUCAUAAGUUUGUCCAAACUCUCAAGAUCCAACAGAGGAUUGAGCAUCA
B12: chr18:25531195:25531196:-_ENSG00000170558_ENST00000399380|hu_mus|motif|central (ssRNA)
RNA: GGGAGUUCUACAGUCCGACGAUCCUUUUUUUUUUUUUGUGUGUAAUUUUUUUGGUACAAAUUAUGUAAAACACUUGUGCGGAGAACUUUUACCCCUCCCCAAAACGAAACAAACAAAAAGAAAAUAAAAAAAUUUAAAAAAAACAACAGAGGAUUGAGCAUCA
B13: chr4:109959894:109959895:-_ENSMUSG00000028546_ENSMUST00000106598|mus_mus|FALSE|FALSE (ssRNA)
RNA: B10 RNA with G79U, G80A, G82U, G83A
B14: 72560208_72560328_3170_3pUTR_ENSMUSG00000056429_ENSMUST00000070524|mouse|control|control (ssRNA)
RNA: GGGAGUUCUACAGUCCGACGAUCUCCUAAAAAUUAGCGGAGAGUAUACCUAGAUAAUUUCUUUAAAAAAAAAAAAGUGGACUUCUGUGAUGAUAAAAAUGUUUUUAGUUUAUAGUGUGGAGUUUUCAGAUGAUUAGAGAAAGUCAACAGAGGAUUGAGCAUCA
B15: chr1:60041781:60041782:+_ENSMUSG00000041040_ENSMUST00000036540|mus_hu|mus_mus_mus_hu_False|38_58 (ssRNA)
RNA: GGGAGUUCUACAGUCCGACGAUCAAGUUUACAAUAGUAAAGUAAAUGCAGUAGUGGCAAAUUUUCUUUUAUUUUCCUUCCUAAAAGAAAAUCUUUAGAUCUCAGUUCUAGUCUUGGACAUAGUGAAAGCUAUAAAUUCUGACUCAACAGAGGAUUGAGCAUCA
B16: chr22:28376736:28376737:-_ENSG00000100154_ENST00000397906|hu_hu|FALSE|FALSE (ssRNA)
RNA: GGGAGUUCUACAGUCCGACGAUCAUUUUAGAAUUACCUAAAAGAUACUUACUUAUCUAAAUUCUCCAACUAAACUCAGUACUAAUACGACUUUCAGCAUUUCCUUUCUUUAUAAAAUAAAUUAAUGGUUACCCCUAACUAGAUCAACAGAGGAUUGAGCAUCA
B17: chr2:179803060:179803061:+_ENSMUSG00000039086_ENSMUST00000041126|mus_mus|FALSE|FALSE (ssRNA)
RNA: GGGAGUUCUACAGUCCGACGAUCAUGUAAAAAAAAAAAAAAUCACCCAAUUCUCACUGUAUAAAACUUGUCCUUUUCAUUUGAAAGAACGUAAUAAAGUUAUUUGGAUUCAUUAAAAAUGCAGUGUGGAUUUCAGACUUCCCUCAACAGAGGAUUGAGCAUCA

target: T1, UNK ZnF1-3 (human, UniProt Q9C0B0 31-174); experiment: nsRBNS (natural sequence RNA bind-n-seq); RBNS binding buffer (assumed for nsRBNS): 25 mM Tris pH 7.5, 150 mM KCl, 3 mM MgCl2, 0.01% Triton X-100, 500 ug/ml BSA, 20 U/ml SUPERase-In, 4 C; UNK is unkempt and MSI1 is Musashi-1; names of the RNAs are library labels; protein concentration not given here; high values mean tight binding
T1 sequence: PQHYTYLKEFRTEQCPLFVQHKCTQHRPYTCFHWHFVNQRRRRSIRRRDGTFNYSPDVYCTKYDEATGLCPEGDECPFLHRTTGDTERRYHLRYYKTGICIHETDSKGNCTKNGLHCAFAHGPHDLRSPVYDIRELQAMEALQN

Binder | binding signal [enrichment R]
B1 | 3.35
B2 | 0.477
B3 | 1.29
B4 | 0.406
B5 | 0.969
B6 | 1.8
B7 | 0.838
B8 | 0.651
B9 | 11.3
B10 | 3.36
B11 | 1.2
B12 | 3.31
B13 | 4.13
B14 | 8.87
B15 | 0.462
B16 | 1.4
B17 | 5.86
